Compounds with a hit are over-represented: about 5.2% of the library has one in this group of screens.
Sfp PPTase inh – inhibitors of Bacillus subtilis Sfp phosphopantetheinyl transferase | Biochemical Sfp PPTase activity, qHTS | 310,000 tested, 3.5% active | Q9F4F7 | Potency, µM, for the others: largest response in the series, negative = inhibition, actives largely listed as inhibitors | AID 1490;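 note: the enzyme is Sfp with the accession as filed and its product quenches rhodamine fluorescence; potency is the fitted concentration of half-maximal effect; 0% = enzyme reaction without inhibitor and -100% = no enzyme wells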
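Compounds were incubated with enzyme (final 15 nM) for 15 min at room temperature before substrate addition started the reaction. Fluorescence at 525 nm excitation, 598 nm emission was recorded immediately and after 30 minutes.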
Tau FP inhib – tau fibrillization inhibition (FP); K18 P301L tau heparin fibrillization, Alexa594 FP, 6 h; 280,000 tested, 0.39% active; Potency, µM (series often up to 57.7 µM), for the others: at the top dose activity, negative = inhibition, most hits filed as inhibitors; P10636; AID 1468; note: potency is the fitted concentration of half-maximal effect; nearly all actives have a fitted effect of over 55% in size
Target sequence (P10636 561-689 P618L limits assumed): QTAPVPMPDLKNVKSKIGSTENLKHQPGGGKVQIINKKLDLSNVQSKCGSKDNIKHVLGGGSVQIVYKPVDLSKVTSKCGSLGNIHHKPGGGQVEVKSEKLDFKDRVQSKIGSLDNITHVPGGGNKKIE
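K18 P301L tau (15 uM unlabeled/0.24 uM Alexa 594-labeled, final) + compound + heparin 20 uM final; 100 mM NaOAc pH 7; 6 hr 37 C; ThT 30 uM final added, 1 hr RT; FP ex 555/em 632 nm.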
Tau ThT inhib – tau fibrillization inhibition (ThT binding). Potency, µM (highest dose often 57.4 µM), without a hit: top-dose activity, negative = inhibition, most hits filed as inhibitors. AID 1460. 270,000 tested, 2.1% active. recombinant tau K18 P301L, heparin-induced fibrillization, ThT fluorescence; note: potency is the fitted concentration of half-maximal effect; nearly all actives have a fitted effect of over 55% in size
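In this qHTS, human K18 P301L tau is incubated with compound and heparin for 6 hr at 37 C, and Thioflavin T fluorescence then reports fibril load.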
Coupling enz – counter-screen for Giardia aldolase inhibitors: coupling enzyme system; coupling enzyme system counterscreen, AmpLite Red fluorescence; activity change, negative = inhibition, % at 58.2 µM, hits read low; 290,000 tested, 0.67% active; AID 2472; in the data active = activity change below about -30%
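Coupling enzymes only (glyceraldehyde-3-phosphate) + compound, at 57.5 uM final, 10 min RT; add substrate/coupling/AmpLite Red mix, 20 min RT; fluorescence ex 525/em 598 nm. Actives flag coupling-system interference.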
Tau fluor cs – counter-screen for tau fibril formation inhibitors; 280,000 tested, 0.93% active; Potency, µM (series often up to 57.7 µM), inactives show at the highest dose activity change, negative = decrease; tau K18 P301L (four-repeat tau fragment) Alexa594 fluorescence, heparin fibrillization; note: potency is the fitted concentration of half-maximal effect; nearly all actives have a fitted effect of over 55% in size
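Human K18 P301L tau (15 uM unlabeled plus 0.24 uM Alexa 594-labeled, final) in 100 mM sodium acetate pH 7 was mixed with compound and 20 uM heparin and incubated 6 hr at 37 C.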
* = called active by the depositor; ? = inconclusive; . = not tested or not shown; ! = repeats disagree; [ ] = remark or other dose. Unless noted, calls come from the whole dose curve; as a rule, active = well fitted curve in the direction sought with a large enough effect; inconclusive = small, poorly fitted or top-dose-only effect, or another doubt; inactive = no such curve, though single readings can be large; an effect the other way counts as inactive or inconclusive. Unless noted, % is set by controls: 0 for no effect and ±100 for the full control effect.

SMILES | Sfp PPTase inh | Tau FP inhib | Tau ThT inhib | Coupling enz | Tau fluor cs
COCCOC(=O)c1c(N)n(Cc2ccco2)c2nc3ccccc3nc12 | 56µM* | ? | ? | 6 | ?
C#C[C@]1(O)CC[C@H]2[C@@H]3CCC4=CC(=O)CCC4(C)[C@H]3CCC21C (some centres undefined) | 30% | 2% | -2% | -1 | 0%
COP(=S)(OC)SCn1nnc2ccccc2c1=O | 22µM* | . | . | 0 | .
Cc1ccccc1-n1c(O)c(/C=N/Nc2nc3c(c(=O)n(C)c(=O)n3C)n2C)c(=O)[nH]c1=S | 50µM* | ? | ? | -7 | -14%
CCc1ccccc1N1C(=O)N(Cc2ccccc2C)c2ccccc2S1(=O)=O | . | ? | -1% | . | -18%
CCn1c(O)c(/C=N/NC(=O)c2ccncc2)c(=O)n(CC)c1=S | 79µM* | 2% | -8% | 0 | -8%
O=C(O)Cn1cc(/C=C2\C(=O)NC(=O)N(c3ccc(Cl)cc3)C2=O)c2ccccc21 | ? | . | . | 8 | .
C=C(C)[C@H]1O[C@H]2CC[C@@]3(C)[C@@](O)(CC[C@H]4[C@@H]5OC(C)(C)[C@H]6C[C@@H]7C(=C)Cc8c(Cl)cc9[nH]c(c5c9c8[C@@]76O)[C@@]43C)[C@]23O[C@@H]3[C@H]1O | 16% | 6% | -15% | . | ?
N#Cc1cccc(NC(=O)N2CC3(CCN(C(=O)Oc4ccccc4)CC3)C2)c1 | 14% | . | . | 1 | .
O=c1[nH]c(=O)n(-c2ccc(Cl)cc2)c(O)c1C=Nc1ccc(S(=O)(=O)Nc2nccs2)cc1 | -21% | 2% | -17% | 8 | 4%
N#CC(C#N)=Cc1ccc(C=C(C#N)C#N)cc1 | ? | ? | 20µM* | -23 | -21%
COc1ccc2nc(NC(=O)c3nc(S(=O)(=O)Cc4cccc(C)c4)ncc3Cl)sc2c1 | . | -10% | 14µM* | . | ?
CCOC(=O)c1c(-n2c(C)cc(/C=C3\C(=O)NC(=O)N(C)C3=O)c2C)sc2c1CCCC2 | ? | -7% | ? | 0 | -22%
Nc1c(C(=O)NCC2CCCO2)c2nc3ccccc3nc2n1Cc1ccco1 (centres undefined) | 4µM* | ? | ? | -1 | ?
CCC1CN2CCC1CC2C(Oc1cc2ccccc2c2ccccc12)c1ccnc2ccc(O)cc12 (centres undefined) | -20% | -7%[11.6 µM] | ? | -29 | -6%[11.6 µM]
O=C(N=Nc1c(O)[nH]c(=O)[nH]c1=O)C1COc2cc3ccccc3cc2O1 (centres undefined) | 56µM* | ? | ? | -30* | -11%
O=C(Nc1ccc(Cl)c(C(F)(F)F)c1)NC1CC2CCCC(C1)N2Cc1ccccc1 (centres undefined) | -2% | 28µM* | -12% | 2 | ?
Nc1ccc(N)cc1 | -27% | ? | 14µM* | -26 | ?
Cc1ncc2n1-c1ccc(Cl)cc1C(c1ccccc1F)=NC2O (centres undefined) | -9% | . | . | 7 | .
Cc1ncc(CN2CC=C(c3ccccc3)CC2)c(N)n1 | -18% | 7% | -10% | -5 | -11%
c1cc(CN2CCCC3(CCNCC3)C2)ccn1 | 1% | . | . | 1 | .
CCC(C)(C)O | 5% | . | . | -1 | .
Cc1cccc(N2C(=O)NC(=O)/C(=C\c3cccn3-c3ccc(Cl)cc3)C2=O)c1 | 50µM* | -3% | ? | 4 | -13%
C[C@]12CC[C@H]3[C@@H](CC[C@@]45O[C@@H]4C(=O)C(C#N)C[C@]35C)[C@@H]1CC[C@@H]2O (some centres undefined) | 26% | . | . | . | .
COCCCNC(=O)c1c(N)n(Cc2ccco2)c2nc3ccccc3nc12 | 13µM* | -2% | ? | -10 | ?
SMILES | Sfp PPTase inh | Tau FP inhib | Tau ThT inhib | Coupling enz | Tau fluor cs
COc1ccc(C(=O)Oc2cccc3cccnc23)cc1S(=O)(=O)N1CCOCC1 | 45µM* | 15% | 9% | -5 | 10%
NCCc1c[nH]c2ccc(O)cc12 | 27% | -1% | -9% | -10 | -7%
CNc1cc(Cl)c2nonc2c1[N+](=O)[O-] | -26% | -9% | 11µM* | -12 | ?
COc1cc2c(cc1OC)C1C(=O)c3c(cc4c(c3O)C=CC(C)(C)O4)OC1CO2 (centres undefined) | ? | 0% | -17% | -1 | -26%
O=[N+]([O-])O[C@H]1CO[C@H]2[C@@H]1OC[C@H]2O | 7% | 7% | -5% | 1 | ?
CCn1c(-c2nn(-c3ccccc3)ccc2=O)n[nH]c1=S | 56µM* | 1% | 3% | 3 | 1%
c1cc2c(cc1C1OC[C@@H]3C(c4ccc5c(c4)OCO5)OCC13)OCO2 (some centres undefined) | -4% | -4% | ? | 6 | -24%
O=C(Cn1cc(C=C2C(=O)NC(=O)NC2=O)c2ccccc21)NCC1CCCO1 (centres undefined) | 8% | . | . | 0 | .
CCC(CO)NC(=O)C1C=C2c3cccc4[nH]cc(c34)CC2N(C)C1 (centres undefined) | -18% | -8% | -16% | -21 | -17%
Fc1cccc(CCNCc2ccccn2)c1 | 56µM* | -6% | -9% | . | -3%
NC(N)=NCCCCCCCCCCN=C(N)N | ? | 8% | 11% | 4 | 5%
CN(C(=O)Cc1ccc(Cl)c(Cl)c1)[C@H](CN1CCCC1)c1cccc(N=C=S)c1 | 50µM* | ? | -17% | 1 | ?
Nc1ccc([As](=O)(O)O)cc1 | -2% | -7% | -12% | 4 | -14%
C/C(=N\Nc1ccccc1)c1c(O)[nH]c(=O)[nH]c1=O | -9% | 4% | . | 1 | 5%
COc1cc2c(cc1O)C(CCc1ccc(Cl)cc1)N(C)CC2 (centres undefined) | 8% | 6% | -7% | 2 | -5%
C=CCN1C(=O)/C(=C\c2ccc(N3CCOCC3)o2)C(=O)NC1=S | 56µM* | -6% | ? | -3 | 0%
c1ccc2c(CCNC3CCCCC3)c[nH]c2c1 | 50µM* | 7% | 2% | -2 | 5%
CCc1ccc(CN2CCN(C(=O)Cc3ccccc3)CC2)cc1 | ? | 3% | -15% | 0 | -5%
CN1C(=O)c2ccccc2Sc2ccc(NC(=O)c3ccc(C(F)(F)F)cc3)cc21 | . | ? | 14% | . | -12%
COc1cc(-c2nc3ccc(Cl)cn3c2Nc2ccc3c(c2)OCCO3)ccc1O | . | 13% | ? | . | 10µM*[quencher]
O=c1[nH]c(=S)[nH]c(O)c1C(c1ccccn1)c1c(O)[nH]c(=S)[nH]c1=O | 25µM* | 2% | -15% | -3 | 2%
O=C1Nc2ccc(Br)cc2C(c2ccc(Cl)cc2)=NC1O (centres undefined) | -2% | . | . | -34* | .
COc1ccc(CN2C(=O)NC(=O)/C(=C/c3ccc([N+](=O)[O-])o3)C2=O)cc1 | 50µM* | ? | 8.9µM* | -9 | ?
Clc1ccccc1C(c1ccccc1)(c1ccccc1)n1cccn1 | -7% | . | . | 3 | .
CCCCOc1ccc(C(C)=O)cc1Cc1c(O)[nH]c(=S)[nH]c1=O | ? | . | . | 7 | .
